From PubChem BioAssay (NCATS)
Results filed as inconclusive are left out. Where a call stands in place of a potency, no number is given. Active and inactive are the calls of the source. The call rests on the fitted dose curve; in most records, active means well fitted curve in the direction sought with a large enough effect; inconclusive means small, poorly fitted or top-dose-only effect, or another doubt; inactive means no such curve, though single readings can be large; an effect the other way counts as inactive or inconclusive.

Target: Cytochrome P450 2C9 (Homo sapiens) (UniProt P11712)
Test: qHTS for inhibitors of CYP2C9 against the NCATS DSHEA and TCM libraries (AID 1919973); further: potency means the concentration at half of the fitted maximal effect
Conditions: recombinant CYP2C9 enzyme activity, luminescence; series mostly up to 34.1 µM
Method in brief: (§1)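 Light output from converted D-luciferin reports remaining CYP activity. Compounds preincubate with enzyme and substrate for 15 min; NADPH regeneration (1x final) runs the reaction for 30-45 min.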

Chain of Cytochrome P450 2C9 (Homo sapiens) (P11712 whole entry, looked up): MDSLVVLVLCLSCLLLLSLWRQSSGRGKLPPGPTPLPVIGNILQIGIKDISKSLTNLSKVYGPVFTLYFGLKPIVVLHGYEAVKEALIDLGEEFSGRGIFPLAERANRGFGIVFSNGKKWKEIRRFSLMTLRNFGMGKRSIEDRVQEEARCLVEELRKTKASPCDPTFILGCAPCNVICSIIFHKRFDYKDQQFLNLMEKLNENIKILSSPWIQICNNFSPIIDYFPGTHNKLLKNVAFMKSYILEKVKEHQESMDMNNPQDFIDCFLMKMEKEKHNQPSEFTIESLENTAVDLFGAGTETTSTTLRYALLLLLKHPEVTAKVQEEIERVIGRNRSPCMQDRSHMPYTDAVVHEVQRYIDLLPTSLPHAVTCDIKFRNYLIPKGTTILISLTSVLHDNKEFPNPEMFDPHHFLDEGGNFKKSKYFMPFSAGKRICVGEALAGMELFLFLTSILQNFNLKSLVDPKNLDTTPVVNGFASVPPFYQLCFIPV

Structure (SMILES)	Potency
C=C[C@H]1CN2CC[C@@]3(C(=O)Nc4ccccc43)[C@@H]2C[C@@H]1/C(=C\OC)C(=O)OC	inactive
C=C[C@H]1CN2CCc3c([nH]c4ccccc34)[C@H]2C[C@@H]1/C(=C\OC)C(=O)OC	3.16 µM (active)
CCCCCCCCCCCCCCCCCCCC(=O)O	15.8 µM (active)
COC1=C[C@@]23CCN(C)[C@H](Cc4ccc(OC)c(O)c42)C3=CC1=O	inactive
COC(=O)C1=CO[C@@H](C)[C@@H]2CN3CC[C@@]4(C(=O)Nc5ccccc54)[C@@H]3CC12 (some centres not stated)	inactive

Target: Cytochrome P450 2C19 (Homo sapiens) (UniProt P33261)
Test: qHTS for inhibitors of CYP2C19 against the NCATS DSHEA and TCM libraries (AID 1919974);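 further: luminescence from luciferin released by CYP2C19 oxidation of a pro-luciferin substrate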; further: potency means the concentration at half of the fitted maximal effect
Conditions: CYP2C19 enzyme inhibition, luminescence qHTS; series mostly up to 34.1 µM
Method in brief: as §1

Chain of Cytochrome P450 2C19 (Homo sapiens) (P33261 whole entry, looked up): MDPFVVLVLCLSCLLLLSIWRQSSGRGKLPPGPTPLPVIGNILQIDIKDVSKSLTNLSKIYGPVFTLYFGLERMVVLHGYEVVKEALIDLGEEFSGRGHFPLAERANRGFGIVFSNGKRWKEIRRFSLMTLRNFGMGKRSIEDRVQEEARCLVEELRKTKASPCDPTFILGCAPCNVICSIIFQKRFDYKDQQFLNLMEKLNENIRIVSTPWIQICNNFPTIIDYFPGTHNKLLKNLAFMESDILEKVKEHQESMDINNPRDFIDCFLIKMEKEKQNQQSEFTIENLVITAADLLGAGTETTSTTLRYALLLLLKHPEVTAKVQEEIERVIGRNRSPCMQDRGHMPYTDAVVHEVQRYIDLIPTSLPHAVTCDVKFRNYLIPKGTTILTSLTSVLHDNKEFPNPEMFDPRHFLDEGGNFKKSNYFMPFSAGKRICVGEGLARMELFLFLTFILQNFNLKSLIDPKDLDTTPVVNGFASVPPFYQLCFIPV

Structure (SMILES)	Potency
CC[C@@H]1CN2CC[C@]3(C(=O)Nc4ccccc43)[C@@H]2C[C@@H]1/C(=C\OC)C(=O)OC	11.2 µM (active)
COc1cc2c(cc1O)C[C@H]1c3c(cc(OC)c(O)c3-2)CCN1C	3.98 µM (active)
C=C[C@H]1CN2CCc3c([nH]c4ccccc34)[C@H]2C[C@@H]1/C(=C\OC)C(=O)OC	7.08 µM (active)
COC1=C[C@@]23CCN(C)[C@H](Cc4ccc(OC)c(O)c42)C3=CC1=O	inactive
COC(=O)C1=CO[C@@H](C)[C@@H]2CN3CC[C@@]4(C(=O)Nc5ccccc54)[C@@H]3CC12 (some centres not stated)	inactive

Test system: not listed separately
Test: KB-3-1 P-gp reporter qHTS against the NCATS DSHEA and TCM libraries (AID 1919975)
Conditions: KB-3-1 parental cells, CellTiter-Glo luminescence viability, 72 h; series mostly up to 26.1 µM
Method in brief: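 Parental KB-3-1 cells, 500 cells/well, in DMEM with 10% FBS, exposed 72 h at 37 C to compounds in concentration-response. Viability read by CellTiter-Glo luminescence after 30 min at room temperature.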

Structure (SMILES)	outcome
C=C[C@H]1CN2CC[C@@]3(C(=O)Nc4ccccc43)[C@@H]2C[C@@H]1/C(=C\OC)C(=O)OC	inactive
CC[C@@H]1CN2CC[C@]3(C(=O)Nc4ccccc43)[C@@H]2C[C@@H]1/C(=C\OC)C(=O)OC	inactive
COc1cc2c(cc1O)C[C@H]1c3c(cc(OC)c(O)c3-2)CCN1C	inactive
CCCCCCCCCCCCCCCCCCCC(=O)O	inactive
COC1=C[C@@]23CCN(C)[C@H](Cc4ccc(OC)c(O)c42)C3=CC1=O	inactive
COC(=O)C1=CO[C@@H](C)[C@@H]2CN3CC[C@@]4(C(=O)Nc5ccccc54)[C@@H]3CC12 (some centres not stated)	inactive

Target: Cytochrome P450 1A2 (Homo sapiens) (UniProt P05177)
Test: qHTS for inhibitors of CYPIA2 against the NCATS DSHEA and TCM libraries (AID 1919976); further: potency means the concentration at half of the fitted maximal effect
Conditions: recombinant CYP1A2 enzyme activity, luminescence; series mostly up to 37 µM
Method in brief: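 In this quantitative HTS, inhibition of recombinant human CYP1A2 was measured as loss of luciferin-derived luminescence. Turnover ran 30-45 min at RT after NADPH regeneration solution was added.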

Chain of Cytochrome P450 1A2 (Homo sapiens) (P05177 whole entry, looked up): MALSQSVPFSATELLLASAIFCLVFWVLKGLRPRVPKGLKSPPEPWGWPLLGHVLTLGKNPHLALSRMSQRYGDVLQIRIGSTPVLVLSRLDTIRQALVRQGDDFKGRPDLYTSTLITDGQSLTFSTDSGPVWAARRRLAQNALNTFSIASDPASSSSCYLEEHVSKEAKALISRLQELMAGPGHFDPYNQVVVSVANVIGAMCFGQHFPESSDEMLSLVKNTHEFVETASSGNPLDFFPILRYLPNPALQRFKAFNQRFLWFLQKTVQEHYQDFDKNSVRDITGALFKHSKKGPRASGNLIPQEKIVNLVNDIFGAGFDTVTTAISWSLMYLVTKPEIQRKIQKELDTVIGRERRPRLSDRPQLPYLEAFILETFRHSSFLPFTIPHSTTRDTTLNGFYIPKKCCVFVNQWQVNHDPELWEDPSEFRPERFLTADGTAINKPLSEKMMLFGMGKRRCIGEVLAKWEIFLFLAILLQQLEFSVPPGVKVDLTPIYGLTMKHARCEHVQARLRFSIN

Structure (SMILES)	Potency
C=C[C@H]1CN2CC[C@@]3(C(=O)Nc4ccccc43)[C@@H]2C[C@@H]1/C(=C\OC)C(=O)OC	inactive
CC[C@@H]1CN2CC[C@]3(C(=O)Nc4ccccc43)[C@@H]2C[C@@H]1/C(=C\OC)C(=O)OC	inactive
COc1cc2c(cc1O)C[C@H]1c3c(cc(OC)c(O)c3-2)CCN1C	10 µM (active)
CCCCCCCCCCCCCCCCCCCC(=O)O	22.4 µM (active)
COC1=C[C@@]23CCN(C)[C@H](Cc4ccc(OC)c(O)c42)C3=CC1=O	inactive
COC(=O)C1=CO[C@@H](C)[C@@H]2CN3CC[C@@]4(C(=O)Nc5ccccc54)[C@@H]3CC12 (some centres not stated)	inactive
